The values below come from PubChem BioAssay (EPA / NIEHS).

Structures are written as SMILES. More than one record can exist for a structure, and the calls need not agree. Calls of active or inactive are those of the source. How the source made its calls: active means hit-call score of the fitted dose curve at least 0.9, where 1 is the maximum; inactive means score below 0.9.

Read-out in one assay: Matrix Metallopeptidase 1 (MMP1), MMP1 (gene 4312)
The assay can be described thus: BSK_MyoF_MMP1: BioMAP Diversity Plus: MyoF Assay for Matrix Metallopeptidase 1 (MMP1) Biomarker Activity (AID 2284268). Conditions: primary human lung fibroblasts. The essentials:
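Cells: human lung fibroblasts. Exposure: 24 h chemical dosing. Detection: ELISA for MMP1. Analysis: upward fitting against DMSO negative control.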
Turning to `Cc1ccc2nc3sc(=O)sc3nc2c1`, the AC50 was 5 µM (active).

Regarding `CCN(CC)C(=O)C(Cl)=C(C)OP(=O)(OC)OC`, the outcome was inactive.

As for `Oc1ccc(Cc2ccc(O)cc2)cc1`, the outcome was inactive.

Take `Cc1cc(C(C)(C)c2ccc(O)c(C)c2)ccc1O`: the half-maximal activity concentration (AC50) was 15.7 µM (active).

Regarding `[Cl][Sn]([c]1ccccc1)([c]1ccccc1)[c]1ccccc1`, the AC50 is 0.423 µM (active).

For the compound `Cc1cccc(OP(=O)(Oc2cccc(C)c2)Oc2cccc(C)c2)c1`, the outcome was inactive.

Turning to `c1ccc(-c2cccc(-c3ccccc3)c2)cc1`, the concentration at half-maximal activity (AC50) is 8.44 µM (active).

On to `Oc1c(Br)cc(Br)cc1Br`, for which the AC50 is 12.4 µM (active).

For the compound `Cc1ccc(OP(=O)(Oc2ccc(C)cc2C)Oc2ccc(C)cc2C)c(C)c1`, the AC50 was 5.97 µM (active).

For the compound `N#CCCC(Br)(C#N)CBr` (centres undefined), the result was inactive.

As for `COCC(=O)N(c1c(C)cccc1C)[C@H](C)C(=O)OC`, the result was inactive.

Take `O=S(=O)(c1ccc(Cl)cc1)c1cc(Cl)c(Cl)cc1Cl`: the concentration at half-maximal activity (AC50) is 20 µM (active).

As to `CC(C=O)Cc1ccc2c(c1)OCO2` (centres undefined), the result was inactive.

For the compound `C#CCOC(=O)/C=C(C)/C=C/CC(C)CCCC(C)C` (centres undefined), the outcome was inactive.

In the case of `CC1(C)[C@H](C(=O)O[C@H](C#N)c2cccc(Oc3ccccc3)c2)[C@@H]1/C=C(\Cl)C(F)(F)F`, the AC50 is 3.39 µM (active) and the outcome was inactive.

As to `CCOP(=O)(OCC)SCCSCC`, the outcome was inactive.

For the compound `CC(C)=CC1C(C(=O)OCc2cccc(Oc3ccccc3)c2)C1(C)C` (centres undefined), the outcome was inactive.

With `Cc1ccccc1OP(=O)(Oc1ccccc1)Oc1ccccc1`, the AC50 was 29.6 µM (active).

With `CCOP(=O)(OCC)OC(=CCl)c1ccc(Cl)cc1Cl`, the half-maximal activity concentration (AC50) was 31.7 µM (active).

Take `O=C1C=CC(=O)c2ccccc21`: the AC50 is 10.1 µM (active).

On to `CC(C)N(C(=O)CCl)c1ccccc1`, for which the result was inactive.

On to `CC(C)(COCC1CO1)COCC1CO1` (centres undefined), for which the outcome was inactive.

In the case of `C=CC(Cl)CCl` (centres undefined), the result was inactive.

Read-out in another assay: TIMP metallopeptidase inhibitor 1 (TIMP1), TIMP1 (gene 7076)
Kind of assay: BSK_MyoF_TIMP1: BioMAP Diversity Plus: MyoF Assay for TIMP metallopeptidase inhibitor 1 (TIMP1) Biomarker Activity (AID 2284269). The note with it: primary human lung fibroblasts. The essentials: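 Fibroblasts from human lung are dosed with chemical, cultured 24 h, and assayed for TIMP-1 by ELISA. Increases over the DMSO baseline are scored, with SRB total-protein staining run in parallel for cytotoxicity.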
Consider `Cc1ccc2nc3sc(=O)sc3nc2c1`, for which the outcome was inactive.

As to `CCN(CC)C(=O)C(Cl)=C(C)OP(=O)(OC)OC`, the outcome was inactive.

With `Oc1ccc(Cc2ccc(O)cc2)cc1`, the result was inactive.

`Cc1cc(C(C)(C)c2ccc(O)c(C)c2)ccc1O`: the result was inactive.

Turning to `[Cl][Sn]([c]1ccccc1)([c]1ccccc1)[c]1ccccc1`, the concentration at half-maximal activity (AC50) is 0.355 µM (active).

On to `Cc1cccc(OP(=O)(Oc2cccc(C)c2)Oc2cccc(C)c2)c1`, for which the outcome was inactive.

Turning to `c1ccc(-c2cccc(-c3ccccc3)c2)cc1`, the outcome was inactive.

On to `Oc1c(Br)cc(Br)cc1Br`, for which the outcome was inactive.

Regarding `Cc1ccc(OP(=O)(Oc2ccc(C)cc2C)Oc2ccc(C)cc2C)c(C)c1`, the outcome was inactive.

For the compound `N#CCCC(Br)(C#N)CBr` (centres undefined), the half-maximal activity concentration (AC50) was 20 µM (active).

For `COCC(=O)N(c1c(C)cccc1C)[C@H](C)C(=O)OC`, the outcome was inactive.

For the compound `O=S(=O)(c1ccc(Cl)cc1)c1cc(Cl)c(Cl)cc1Cl`, the result was inactive.

Regarding `CC(C=O)Cc1ccc2c(c1)OCO2` (centres undefined), the outcome was inactive.

As for `C#CCOC(=O)/C=C(C)/C=C/CC(C)CCCC(C)C` (centres undefined), the result was inactive.

`CC1(C)[C@H](C(=O)O[C@H](C#N)c2cccc(Oc3ccccc3)c2)[C@@H]1/C=C(\Cl)C(F)(F)F`: the result was inactive.

With `CCOP(=O)(OCC)SCCSCC`, the outcome was inactive.

Turning to `CC(C)=CC1C(C(=O)OCc2cccc(Oc3ccccc3)c2)C1(C)C` (centres undefined), the result was inactive.

As for `Cc1ccccc1OP(=O)(Oc1ccccc1)Oc1ccccc1`, the concentration at half-maximal activity (AC50) is 0.0187 µM (active).

For the compound `CCOP(=O)(OCC)OC(=CCl)c1ccc(Cl)cc1Cl`, the outcome was inactive.

For the compound `O=C1C=CC(=O)c2ccccc21`, the AC50 was 4.43 µM (active).

Consider `CC(C)N(C(=O)CCl)c1ccccc1`, for which the AC50 was 3.53 µM (active).

As to `CC(C)(COCC1CO1)COCC1CO1` (centres undefined), the result was inactive.

For the compound `C=CC(Cl)CCl` (centres undefined), the AC50 is 0.061 µM (active).

Read-out in the next assay: Intercellular Adhesion Molecule 1 (ICAM1), ICAM1 (gene 3383)
Kind of assay: BSK_BE3C_ICAM1: BioMAP Diversity Plus: BE3C Assay for Intercellular Adhesion Molecule 1 (ICAM1) Biomarker Activity (AID 2284278).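 Further: cell-surface ICAM-1 protein level quantified by ELISA.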 Conditions: primary human bronchial epithelial cells. The essentials:
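Human primary bronchial epithelial cultures; compound added; 24 h incubation; cell-surface ICAM-1 measured by ELISA; signal increase fitted relative to DMSO negative control.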
With `OCCCCO`, the result was inactive.

With `CCCCOC(=O)COC(=O)c1ccccc1C(=O)OCCCC`, the outcome was inactive.

`O=C(Cc1ccccc1)OCCc1ccccc1`: the result was inactive.

Read-out in another assay: Interferon-inducible T-cell alpha chemoattractant (ITAC), CXCL11 (gene 6373)
The assay can be described thus: BSK_BE3C_ITAC: BioMAP Diversity Plus: BE3C Assay for Interferon-inducible T-cell alpha chemoattractant (ITAC) Biomarker Activity (AID 2284279). The note with it: primary human bronchial epithelial cells. The method in brief: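 BE3C cells (human primary bronchial epithelium), 24 h compound exposure, I-TAC by ELISA, DMSO = negative control/baseline, positive fitting direction.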
For `OCCCCO`, the result was inactive.

Turning to `CCCCOC(=O)COC(=O)c1ccccc1C(=O)OCCCC`, the outcome was inactive.

Consider `O=C(Cc1ccccc1)OCCc1ccccc1`, for which the result was inactive.

Read-out in another assay: Interleukin-8 (IL8), CXCL8 (gene 3576)
The assay can be described thus: BSK_BE3C_IL8: BioMAP Diversity Plus: BE3C Assay for Interleukin-8 (IL8) Biomarker Activity (AID 2284280). Conditions: primary human bronchial epithelial cells. The essentials:
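Primary human bronchial epithelial cells (BE3C system) exposed 24 h; IL-8 measured by ELISA and fitted in positive direction versus DMSO. Overt cytotoxicity assessed by SRB total-protein staining in parallel cultures.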
In the case of `OCCCCO`, the outcome was inactive.

`CCCCOC(=O)COC(=O)c1ccccc1C(=O)OCCCC`: the result was inactive.

Take `O=C(Cc1ccccc1)OCCc1ccccc1`: the outcome was inactive.

Read-out in the next assay: Epidermal growth factor receptor (EGFR), EGFR (gene 1956)
The assay can be described thus: BSK_BE3C_EGFR: BioMAP Diversity Plus: BE3C Assay for Epidermal growth factor receptor (EGFR) Biomarker Activity (AID 2284281). Conditions: primary human bronchial epithelial cells. The essentials:
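Human primary bronchial epithelial cells (BE3C system) dosed with chemicals; EGFR measured by ELISA at 24 h, fitted in the positive direction relative to DMSO. Cytotoxicity tracked in parallel cultures by SRB total-protein staining.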
Turning to `OCCCCO`, the result was inactive.

Turning to `CCCCOC(=O)COC(=O)c1ccccc1C(=O)OCCCC`, the outcome was inactive.

For `O=C(Cc1ccccc1)OCCc1ccccc1`, the outcome was inactive.

Read-out in the next assay: KRT18 (gene 3875)
The assay can be described thus: BSK_BE3C_Keratin818: BioMAP Diversity Plus: BE3C Assay for Keratin 818 Biomarker Activity (AID 2284282). The note with it: primary human bronchial epithelial cells. The essentials:
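Chemicals are added to human lung bronchial epithelial primary cells (BE3C system) and incubated 24 h. Keratin 8/18 is then measured by ELISA, with parallel SRB total-protein staining gauging overt cytotoxicity.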
`OCCCCO`: the outcome was inactive.

Take `CCCCOC(=O)COC(=O)c1ccccc1C(=O)OCCCC`: the result was inactive.

As for `O=C(Cc1ccccc1)OCCc1ccccc1`, the result was inactive.

Read-out in another assay: Matrix Metallopeptidase 9 (MMP9), MMP9 (gene 4318)
Kind of assay: BSK_BE3C_MMP9: BioMAP Diversity Plus: BE3C Assay for Matrix Metallopeptidase 9 (MMP9) Biomarker Activity (AID 2284283). Conditions: primary human bronchial epithelial cells. The method in brief: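 ELISA read-out of MMP-9 after 24 h compound exposure of human lung bronchial epithelial primary cells (BE3C). Fit in gain direction vs DMSO negative control; total protein by SRB in parallel cultures flagged overt cytotoxicity.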
On to `OCCCCO`, for which the result was inactive.

`CCCCOC(=O)COC(=O)c1ccccc1C(=O)OCCCC`: the result was inactive.

In the case of `O=C(Cc1ccccc1)OCCc1ccccc1`, the outcome was inactive.

Read-out in a further assay: Plasminogen activator inhibitor-1 (PAI1), SERPINE1 (gene 5054)
The assay can be described thus: BSK_CASM3C_PAI1: BioMAP Diversity Plus: CASM3C Assay for Plasminogen activator inhibitor-1 (PAI1) Biomarker Activity (AID 2284284).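 Further: PAI-1 protein level measured by ELISA 24 h after dosing.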 Conditions: primary human coronary artery smooth muscle cells.
For the compound `OCCCCO`, the result was inactive.

Regarding `CCCCOC(=O)COC(=O)c1ccccc1C(=O)OCCCC`, the result was inactive.

On to `O=C(Cc1ccccc1)OCCc1ccccc1`, for which the result was inactive.

Read-out in a further assay: Monocyte Chemoattractant Protein-1 (MCP1), CCL2 (gene 6347)
Kind of assay: BSK_hDFCGF_MCP1: BioMAP Diversity Plus: hDFCGF Assay for Monocyte Chemoattractant Protein-1 (MCP1) Biomarker Activity (AID 2284285). Conditions: primary human foreskin fibroblasts. The essentials:
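Human foreskin fibroblasts (hDFCGF system) were exposed to compound and secreted MCP-1 was measured by ELISA after 24 hours. Activity was fitted relative to DMSO. Cytotoxicity was checked by SRB total-protein staining in parallel cultures.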
With `OCCCCO`, the outcome was inactive.

Take `CCCCOC(=O)COC(=O)c1ccccc1C(=O)OCCCC`: the outcome was inactive.

As for `O=C(Cc1ccccc1)OCCc1ccccc1`, the outcome was inactive.

Read-out in a further assay: Intercellular Adhesion Molecule 1 (ICAM1), ICAM1 (gene 3383)
The assay can be described thus: BSK_hDFCGF_ICAM1: BioMAP Diversity Plus: hDFCGF Assay for Intercellular Adhesion Molecule 1 (ICAM1) Biomarker Activity (AID 2284287). The note with it: primary human foreskin fibroblasts. The method in brief: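 Primary human foreskin fibroblasts (hDFCGF system) dosed with chemical; ICAM-1 quantified by ELISA at 24 h relative to DMSO. Parallel SRB total-protein staining to assess overt cytotoxicity.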
As to `OCCCCO`, the result was inactive.

Turning to `CCCCOC(=O)COC(=O)c1ccccc1C(=O)OCCCC`, the result was inactive.

In the case of `O=C(Cc1ccccc1)OCCc1ccccc1`, the result was inactive.

Usually AC50 stands for the concentration at which the activity in the assay is half-maximal.
